# Source: PubChem (National Center for Advancing Translational Sciences (NCATS))
# Sampled rows, rich in hits. Any-hit rate of the full collection: about 4.6%.
# D1 antag – human D1 dopamine receptor antagonism; P21728; HEK293 TREx D1 cells, calcium flux, dopamine EC80; active compounds read low; activity change, negative = inhibition, % at 10 µM; hit rate 3.2% among 360,000; in the data active = activity change below about -30%; note: % is set by controls: 0 for no effect and ±100 for the full control effect
# Target sequence (P21728 whole entry, looked up): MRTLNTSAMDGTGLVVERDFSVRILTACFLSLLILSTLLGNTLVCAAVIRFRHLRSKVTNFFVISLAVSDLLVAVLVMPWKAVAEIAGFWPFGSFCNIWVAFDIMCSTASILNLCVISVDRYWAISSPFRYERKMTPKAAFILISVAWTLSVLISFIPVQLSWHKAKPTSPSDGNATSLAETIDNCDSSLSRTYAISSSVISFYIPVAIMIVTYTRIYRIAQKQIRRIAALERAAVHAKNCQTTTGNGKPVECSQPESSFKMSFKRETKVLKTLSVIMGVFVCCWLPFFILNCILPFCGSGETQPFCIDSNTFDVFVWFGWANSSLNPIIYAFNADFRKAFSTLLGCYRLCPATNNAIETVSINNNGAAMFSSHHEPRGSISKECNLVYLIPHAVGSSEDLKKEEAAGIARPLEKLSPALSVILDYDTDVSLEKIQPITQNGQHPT
#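 HEK293 T-REx cells expressing inducible, force-coupled D1 receptor; no-wash Ca dye, 30–90 min RT. Cmpd → 180 s read at 1 Hz → EC80 DA → 180 s read.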
# D1 PAM – enhances dopamine response at the human D1 receptor; P21728; HEK293 TREx D1 cells, calcium flux, dopamine EC20 potentiation; potentiation, % at 10 µM; hit rate 0.036% among 360,000; AID 504651; in the data active = potentiation above about 30%; note: 0% is about no effect
# D1 agonist – agonists of human D1 dopamine receptor; activation, % at 2 µM; hit rate 1% among 360,000; HEK293 T-REx D1 cells, calcium flux, agonist mode; note: 0% is about no effect
#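 Agonism was scored from calcium flux recorded over 180 s (1 read/s) after pintool compound addition, following a 10-cycle baseline. Cells were inducible force-coupled HEK293 TREx D1, plated overnight at 30 C and loaded with no-wash calcium dye.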
# TRHR ag – agonists of human TRH receptor; P34981; TRHR cells, calcium flux fluo-8, FDSS agonist mode; activation, % at 2 µM; hit rate 0.18% among 360,000; note: 0% is about no effect
#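 Agonist-mode FDSS calcium read (Ex 480/Em 530, 1 s cycles) in 1536-well TRHR cells with fluo-8 dye, after 10-cycle baseline and 23 nL compound addition; TRH at EC20 (10 nM final) added afterwards for the enhancer phase.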
# TRHR enhancer – TRH receptor (human) allosteric enhancement. P34981. TRHR cells, fluo-8 calcium fluorescence, EC20 TRH enhancement. enhancement, % at 2 µM. hit rate 0.66% among 360,000; in the data active = enhancement above about 30%; note: 0% is about no effect
#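 TRHR-expressing cells loaded with fluo-8 calcium dye were read kinetically (ex 480/em 530) during compound addition, then stimulated with an EC20 of TRH (10 nM final). Enhancement of the Gq-mediated intracellular calcium response was scored.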
# * = called active by the depositor; . = no result given. Cut-off read from the data, not from the text of the source, unless noted: active = activation above about 30%; inactive = the rest.
SMILES,D1 antag,D1 PAM,D1 agonist,TRHR ag,TRHR enhancer
CCOC(=O)C1CCCN(c2c(NCCCN(CC)c3cccc(C)c3)c(=O)c2=O)C1 (stereo unspecified),-16,-11,1,0,76*
CC(=O)Nc1ccc(S(=O)(=O)Nc2ccc(C(=O)NCC(=O)O)cc2)cc1,-66*,-3,2,1,7
O=C(N/N=C/c1ccc(N2CCOCC2)cc1)c1ccccc1NS(=O)(=O)c1cccs1,-4,11,2,0,10
CNc1cc(C)nc(N2CCOCC2)n1,-1,1,2,2,-1
Cc1cc(C(=O)CN2C(=O)C(=O)N(Cc3ccccc3)C2=O)c(C)n1Cc1ccc(F)cc1,-5,.,10,0,-6
Clc1ccccc1CNCCCSc1nnnn1-c1ccccc1,1,-1,31*,0,-1
COc1ccc(C(=O)NC2CC2)cc1OC1CCN(Cc2cnn(C)c2C)CC1,-27,-9,0,1,7
Cc1cccc(C(=O)NCc2ccco2)c1,-10,-8,0,0,2
C[N+]12CCCCC1[C@@H](CO)CCC2 (stereo partly specified),4,4,3,1,-6
O=C(COC(=O)COc1ccc(Cl)cc1)NC1CCCC1,-33*,2,4,-1,5
Cc1ccc(N(CC(=O)N2CCN(c3cccc(C)c3C)CC2)S(=O)(=O)c2c(C)nn(C)c2C)cc1,-43*,0,3,-1,0
COc1ccccc1Nc1c2ccccc2nc2ccccc12,-52*,-6,3,0,0
O=C(CCc1ccc(S(=O)(=O)NCc2ccccc2)cc1)N1CCN(Cc2ccc3c(c2)OCO3)CC1,-27,-6,13,0,0
COc1ccccc1-n1c(SCC(N)=O)nnc1-c1ccc(S(=O)(=O)N2CCCCC2)cc1,2,3,2,0,-2
O=C(CN1CCN(C(=O)C2CCCO2)CC1)Nc1ccc(Cl)cc1 (stereo unspecified),-30*,4,-1,0,-3
O=C(CN1C(=O)NC(c2ccccc2)(c2ccccc2)C1=O)Nc1cccnc1Cl,17,4,10,1,8
CC(C)(C)OC(=O)N1CCC(NC(=O)c2nc[nH]c2C(=O)NCC(=O)OCc2ccccc2)CC1,-15,-4,1,-1,-4
Cc1occc1-c1nnc(SCC(=O)Nc2ccccn2)o1,3,1,9,0,39*
Cc1ccccc1CNS(=O)(=O)c1ccccc1[N+](=O)[O-],6,-4,1,0,32*
CCOc1ccc(Nc2nc(Nc3ccc(OCC)cc3)nc(N3CCOCC3)n2)cc1,-6,-2,1,-1,35*
COc1ccc(C(=O)N/C(=C\c2cccc3ccccc23)C(=O)NCCc2c[nH]c3ccccc23)cc1OC,-2,-3,8,0,-1
CCCC(=O)Nc1c2c(nn1-c1ccc(OC)cc1)CS(=O)C2 (stereo unspecified),1,-3,2,0,-1
CCCNC(=O)OC[C@H]1O[C@H](CCO/N=C/C[C@@H]2C=C[C@H](OC(C)=O)[C@@H](COC(C)=O)O2)C=C[C@@H]1Oc1ccc(OC)cc1,-30*,-5,4,0,1
CCC(=O)N1c2ccc(S(=O)(=O)NCCc3ccc(C)cc3)cc2CC1C (stereo unspecified),-26,-7,11,0,-6
CCOC(=O)Cc1nnc(NC(=O)C(CC)Sc2nc(C)cc(C)n2)s1 (stereo unspecified),-36*,.,4,0,-2
SMILES,D1 antag,D1 PAM,D1 agonist,TRHR ag,TRHR enhancer
O=C(Nc1ccc(N2CCN(C(=O)c3ccccc3)CC2)cc1)c1cc([N+](=O)[O-])ccc1N1CCOCC1,-4,-6,1,0,-5
Cc1ccccc1NC(=O)C1CCCN(C(=O)Nc2ccc(F)cc2)C1 (stereo unspecified),12,-10,0,0,4
O=C1CC(N2CCN(c3ccccc3Cl)CC2)C(=O)N1c1ccc(F)cc1 (stereo unspecified),-3,-2,6,0,7
Cc1nc2ccc(S(=O)(=O)NCC(=O)N3CCN(c4ccccc4)CC3)cc2s1,-39*,-5,1,0,-7
CCN(c1ccc(OC)cc1)S(=O)(=O)c1ccc(-c2ccc(=O)[nH]n2)o1,-41*,5,8,2,1
COc1cc(C(=O)NS(=O)(=O)c2ccccc2C)ccc1Cc1cn(C)c2ccc(NC(=O)OC3CCCC3)cc12,6,-2,0,-1,0
Cc1ccc(-c2c(CN3CCN(c4cc(Cl)ccc4C)CC3)csc2C)cc1,2,-1,1,0,-3
O=S(=O)(NCC(c1cccnc1)N1CCN(c2ccc(F)cc2)CC1)c1cccs1 (stereo unspecified),-31*,-3,-2,0,0
NC(Cc1cccc2nsnc12)C(=O)O (stereo unspecified),0,-2,3,-1,5
Cc1ccc(N(C)S(=O)(=O)c2cccc(C(=O)Nc3ccc(C)cn3)c2)cc1,-88*,4,3,0,2
COc1ccc(CCNC(=S)N2CCC(C(=O)c3ccc(F)cc3)CC2)cc1OC,-44*,-6,14,0,1
CCCNc1nc(C)cc(-c2cc(C(=O)NCc3ccccc3)on2)n1,-30*,-1,6,1,1
CN1CCN(c2ccc(NC(=O)CSc3ccccc3)cc2F)CC1,-53*,-17,6,0,-5
CN1CCc2c(sc(NC(=O)CSc3ccc(F)cc3)c2-c2nc3ccccc3s2)C1,-22,-1,399*,102*,-13
O=C(CC1Sc2ccccc2NC1=O)c1ccc(Br)cc1 (stereo unspecified),-56*,-5,0,0,3
N#Cc1c(NC(=S)NC(=O)c2ccccc2)sc2c1CCCC2,18,1,2,0,-2
CCOc1ccccc1NC(=O)Cn1c(=O)oc2cc(Cl)ccc21,4,11,4,1,2
CNCc1ccccc1Sc1cccc2ccccc12,-19,-10,59*,1,4
CC(C)C(=O)NC(c1ccc([N+](=O)[O-])cc1)c1c(O)ccc2ccccc12 (stereo unspecified),-32*,-7,14,-1,2
Cc1cc(NC(=O)c2ccc(N3CCCC3)c([N+](=O)[O-])c2)no1,-1,2,0,0,8
COc1ccccc1NC(=O)CN1CCN(C(=O)C2CCCO2)CC1 (stereo unspecified),-23,1,3,0,32*
COc1ccc([N+](=O)[O-])cc1COc1ccc2c(-c3ccccc3)cc(=O)oc2c1,-33*,-14,5,1,-4
Nc1c(C(=O)Nc2ccc(Cl)cc2F)sc2nc(-c3cccs3)ccc12,-38*,0,16,3,0
